In PubChem BioAssay (Tox21) one finds outcome, Potency and max activation data, which are given here for nine compounds.

A number with no mark means an inactive call. Records with an inconclusive call do not appear. Calls of active or inactive are those of the source. Unless noted, calls come from the whole dose curve; as a rule, active = well fitted curve in the direction sought with a large enough effect in the repeat runs; inconclusive = weak or mixed curves; inactive = no such curve, though single readings can be large; an effect the other way counts as inactive or inconclusive.

The target in assay [1] is Thyrotropin-releasing hormone receptor (Homo sapiens) (UniProt P34981). Nature of the assay: qHTS assay to identify small molecule agonists of the thyrotropin-releasing hormone receptor (TRHR) signaling pathway (AID 1346891; calls by dose curve;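 note: HEK293 cells expressing TRHR with calcium dye readout; series mostly up to about 58 µM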). The method, boiled down:
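HEK293/TRHR cells, 1500 per well, 18 h 37 °C; Ca dye 2 h 37 °C; pin-tool compound addition (agonist mode); kinetic fluorescence 3 min, 1 s reads; 15 concentrations, triplicate.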
A general note: Quantitative high-throughput screening tests each substance at several concentrations.

Assay [2] can be described thus: Human pregnane X receptor (PXR) small molecule agonists, qHTS cell viability counter screen (AID 1346977). Note: nearly all actives have a fitted effect of over 50% in size. The method in brief: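 Fluorescence read-out (CellTiter-Fluor) of viability in PXR-Luc HepG2 cells, multiplexed with the luciferase agonist read. Compounds in DMSO added after 5hr plating; 24hr total exposure at 37C, 5% CO2.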
A short description of assay [3]: Caspase-3/7 induction in HepG2 cells by small molecules, qHTS assay (AID 1346978). Note: nearly all actives have a fitted effect of over 15% in size. The method, boiled down:
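Wild-type HepG2 cells, 2,000/well, settled 5 hr at 37 C and 5% CO2, then compound-treated for 17 hr; caspase-3/7 activity read by luminescent Caspase-Glo 3/7 after 30 min at room temperature.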

Assay [4] can be described thus: Caspase-3/7 induction in CHO-K1 cells by small molecules, qHTS cell viability counter screen (AID 1346979). Note: nearly all actives have a fitted effect of over 35% in size. The method, boiled down: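 CHO-K1 wt, 1,500 cells/well; 5hr pre-incubation 37C/5% CO2; compound pin transfer (DMSO); 16hr exposure; CellTiter-Fluor added, 1hr, fluorescence read.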
Assay [5] in a line: Caspase-3/7 induction in CHO-K1 cells by small molecules, qHTS assay (AID 1346980). Note: nearly all actives have a fitted effect of over 15% in size. The method in brief:
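Wild-type CHO-K1 cells exposed to compounds for 17hr at 37 C, 5% CO2. Caspase-3/7 activity then measured by Caspase-Glo 3/7 luminescence after 30min at room temperature.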

Assay [6] is described as follows: Caspase-3/7 induction in HepG2 cells by small molecules, qHTS cell viability counter screen (AID 1346981). Note: series mostly up to about 92 µM; nearly all actives have a fitted effect of over 30% in size. The method in brief:
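Steps: seed 2,000 HepG2 cells per well; incubate 5 hr at 37 C; pin-add compounds in DMSO; incubate 16 hr; add CellTiter-Fluor; after 1 hr at 37 C and 5% CO2, read fluorescence.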

In assay [7] the target is Nuclear receptor subfamily 1 group I member 2 (Homo sapiens) (UniProt O75469). Nature of the assay: Human pregnane X receptor (PXR) small molecule agonists, qHTS assay (AID 1346982). Note: nearly all actives have a fitted effect of over 35% in size. Note: potency is the fitted concentration of half-maximal effect. The method in brief: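 Agonist mode qHTS: PXR-Luc HepG2 cells plated 5 hr before DMSO-dissolved compounds were pinned in, cultured 24 hr at 37 C, 5% CO2; ONE-Glo luminescence readout.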
Assay [8] addresses Cytochrome P450 2D6 (Homo sapiens) (UniProt P10635). The assay is described as follows: Cytochrome P450 Family 2 Subfamily D Member 6 (CYP2D6) small molecule antagonists: luciferase reporter qHTS assay (AID 1671196). Note: nearly all actives have a fitted effect of over 50% in size. Note: potency is the fitted concentration of half-maximal effect. The method, boiled down: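 P450-Glo format: CYP2D6 converts a proluciferin substrate to luciferin in an NADPH-driven reaction lasting 1 h at room temperature. Light output, proportional to CYP2D6 activity, reflects interference by test chemicals.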

For assay [9], the target named is Cytochrome P450 2C19 (Homo sapiens) (UniProt P33261). Nature of the assay: Cytochrome P450 Family 2 Subfamily C Member 19 (CYP2C19) small molecule antagonists: luciferase reporter qHTS assay (AID 1671197). Note: series mostly up to about 120 µM; nearly all actives have a fitted effect of over 65% in size. The method in brief: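 Inhibition of CYP2C19 was scored from loss of luminescence in a P450-Glo proluciferin substrate assay, NADPH-started and run 1 h at 37C, with ketoconazole as positive control.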
For orientation: In a reporter assay the amount or activity of a reporter protein is the signal.

For assay [10], the target named is Cytochrome P450 2C9 (Homo sapiens) (UniProt P11712). The assay is described as follows: Cytochrome P450 Family 2 Subfamily C Member 9 (CYP2C9) small molecule antagonists: luciferase reporter qHTS assay (AID 1671198). Note: nearly all actives have a fitted effect of over 50% in size. Note: potency is the fitted concentration of half-maximal effect. The method, boiled down:
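P450-Glo proluciferin substrate with CYP2C9 enzyme; 10 min RT preincubation, then NADPH regeneration 1 h at 37C; luciferin detection reagent 20 min RT, luminescence in relative luminescence units.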

Assay [11] concerns the target Cytochrome P450 1A2 (Homo sapiens) (UniProt P05177). Nature of the assay: Cytochrome P450 Family 1 Subfamily A Member 2 (CYP1A2) small molecule antagonists: luciferase reporter qHTS assay (AID 1671199). Note: series mostly up to about 120 µM; nearly all actives have a fitted effect of over 50% in size. The method, boiled down:
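Inhibition of CYP1A2 conversion of proluciferin to luciferin, detected by luminescence. Reaction run 1 h at room temperature with NADPH regeneration after brief compound preincubation.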

Assay [12] concerns the target Voltage-gated inwardly rectifying potassium channel KCNH2 (Homo sapiens) (UniProt Q12809). Nature of the assay: Human Ether-a-go-go-Related Gene (hERG) channel small molecule antagonists: fluorescence cell-based qHTS assay (AID 1671200). The method in brief: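 Read-out: thallium influx as a surrogate for potassium, tracked as fluorescence (480 nm ex/540 nm em) every second for 2 min after Stimulus Buffer addition in dye-loaded hERG-U2OS cells.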
(The hERG channel carries a current that helps repolarise heart muscle cells.)

Assay [13] addresses Nuclear receptor subfamily 1 group I member 2 (Rattus norvegicus) (UniProt Q9R1A7). The assay is described as follows: Rat pregnane X receptor (rPXR) activation by small molecules, qHTS assay (AID 1346983). Note: nearly all actives have a fitted effect of over 20% in size. The settings on record: rPXR luciferase reporter cells, One-Glo luminescence, 24 h; max activation: stronger effect = higher value. The method, boiled down: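 Cell-based rPXR activation assay: rPXR cells, 2,000 per well, rested 5hr at 37 C, then exposed to compounds in DMSO for 24 hr at 37 C. Luciferase activity read by One-Glo luminescence after 30 min at room temperature.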

Assay [14] has as its target Nuclear receptor subfamily 1 group I member 2 (Homo sapiens) (UniProt O75469). The assay is described as follows: Human pregnane X receptor (PXR) activation by small molecules, qHTS assay (AID 1346985). Note: nearly all actives have a fitted effect of over 40% in size. The method, boiled down: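 DPX-2 cells (HepG2 co-transfected with a PXR response element and a CYP3A4-promoter luciferase construct) were seeded at 2,000 per well, rested 5 hr at 37C, then exposed to DMSO-dissolved compounds for 24 hr. Activation was read as luciferase luminescence.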

For assay [15], the target named is Cytochrome P450 3A4 (Homo sapiens) (UniProt P08684). Nature of the assay: Cytochrome P450 Family 3 Subfamily A Member 4 (CYP3A4) small molecule antagonists: luciferase reporter qHTS assay (AID 1671201). Note: nearly all actives have a fitted effect of over 50% in size. Note: potency is the fitted concentration of half-maximal effect. The method, boiled down: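 Luminescent readout (RLU) proportional to CYP3A4 activity, from luciferin generated off a proluciferin substrate. Enzyme–substrate mix plus compound 10 min at room temp, NADPH regeneration 1 h, detection reagent 20 min.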
% is set by controls: 0 for no effect and ±100 for the full control effect.

Cytochrome P450 2C9 (Homo sapiens), sequence (P11712 whole entry, looked up): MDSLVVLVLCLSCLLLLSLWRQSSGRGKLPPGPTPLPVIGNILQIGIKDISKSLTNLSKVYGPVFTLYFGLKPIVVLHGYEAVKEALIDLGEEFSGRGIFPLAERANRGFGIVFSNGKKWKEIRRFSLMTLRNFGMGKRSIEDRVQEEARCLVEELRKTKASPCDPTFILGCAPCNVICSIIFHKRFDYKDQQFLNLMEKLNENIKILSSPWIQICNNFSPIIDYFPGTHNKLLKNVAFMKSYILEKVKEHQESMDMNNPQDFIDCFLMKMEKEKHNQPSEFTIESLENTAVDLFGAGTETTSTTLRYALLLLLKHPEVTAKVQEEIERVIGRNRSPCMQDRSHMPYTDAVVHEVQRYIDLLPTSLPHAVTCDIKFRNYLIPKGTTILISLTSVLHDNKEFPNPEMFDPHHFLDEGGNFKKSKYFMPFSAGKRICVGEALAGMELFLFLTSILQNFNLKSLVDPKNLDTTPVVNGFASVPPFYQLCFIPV
Thyrotropin-releasing hormone receptor (Homo sapiens), sequence (P34981 whole entry, looked up): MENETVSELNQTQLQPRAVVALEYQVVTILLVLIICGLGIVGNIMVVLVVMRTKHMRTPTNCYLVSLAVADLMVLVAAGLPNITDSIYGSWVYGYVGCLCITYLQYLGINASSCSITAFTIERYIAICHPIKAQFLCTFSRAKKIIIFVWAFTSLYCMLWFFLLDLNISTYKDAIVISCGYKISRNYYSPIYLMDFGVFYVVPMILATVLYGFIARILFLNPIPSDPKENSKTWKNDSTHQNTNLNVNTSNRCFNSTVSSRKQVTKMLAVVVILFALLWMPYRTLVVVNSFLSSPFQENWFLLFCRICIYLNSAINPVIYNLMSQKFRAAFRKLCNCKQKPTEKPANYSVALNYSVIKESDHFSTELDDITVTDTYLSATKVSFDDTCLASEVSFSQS
Cytochrome P450 1A2 (Homo sapiens), sequence (P05177 whole entry, looked up): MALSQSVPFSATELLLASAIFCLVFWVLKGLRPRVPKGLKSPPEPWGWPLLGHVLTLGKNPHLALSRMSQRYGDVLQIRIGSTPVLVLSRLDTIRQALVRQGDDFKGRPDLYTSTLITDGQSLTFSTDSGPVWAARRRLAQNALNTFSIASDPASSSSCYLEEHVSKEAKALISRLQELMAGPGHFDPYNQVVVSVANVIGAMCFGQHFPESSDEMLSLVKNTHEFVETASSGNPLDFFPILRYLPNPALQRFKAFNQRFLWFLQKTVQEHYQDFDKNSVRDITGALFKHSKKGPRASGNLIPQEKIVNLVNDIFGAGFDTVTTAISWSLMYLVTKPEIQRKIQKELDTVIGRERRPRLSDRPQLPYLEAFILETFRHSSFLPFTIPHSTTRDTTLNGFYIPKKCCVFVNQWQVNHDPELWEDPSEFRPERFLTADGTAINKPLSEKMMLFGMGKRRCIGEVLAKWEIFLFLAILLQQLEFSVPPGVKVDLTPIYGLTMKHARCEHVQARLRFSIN
Cytochrome P450 3A4 (Homo sapiens), sequence (P08684 whole entry, looked up): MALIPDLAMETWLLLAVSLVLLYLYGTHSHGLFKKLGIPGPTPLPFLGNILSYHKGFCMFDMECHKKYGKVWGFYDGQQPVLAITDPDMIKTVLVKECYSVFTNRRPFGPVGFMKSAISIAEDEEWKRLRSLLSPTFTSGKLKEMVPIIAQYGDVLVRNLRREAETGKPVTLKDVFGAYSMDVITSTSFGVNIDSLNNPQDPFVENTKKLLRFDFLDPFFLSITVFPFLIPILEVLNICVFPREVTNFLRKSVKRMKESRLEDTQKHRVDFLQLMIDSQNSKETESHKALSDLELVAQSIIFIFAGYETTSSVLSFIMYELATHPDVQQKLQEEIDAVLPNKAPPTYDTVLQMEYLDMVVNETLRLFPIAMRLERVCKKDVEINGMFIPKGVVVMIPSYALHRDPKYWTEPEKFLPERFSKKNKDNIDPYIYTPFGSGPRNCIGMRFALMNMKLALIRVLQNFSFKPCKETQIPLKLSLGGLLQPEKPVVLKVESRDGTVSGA
Nuclear receptor subfamily 1 group I member 2 (Homo sapiens), sequence (O75469 whole entry, looked up): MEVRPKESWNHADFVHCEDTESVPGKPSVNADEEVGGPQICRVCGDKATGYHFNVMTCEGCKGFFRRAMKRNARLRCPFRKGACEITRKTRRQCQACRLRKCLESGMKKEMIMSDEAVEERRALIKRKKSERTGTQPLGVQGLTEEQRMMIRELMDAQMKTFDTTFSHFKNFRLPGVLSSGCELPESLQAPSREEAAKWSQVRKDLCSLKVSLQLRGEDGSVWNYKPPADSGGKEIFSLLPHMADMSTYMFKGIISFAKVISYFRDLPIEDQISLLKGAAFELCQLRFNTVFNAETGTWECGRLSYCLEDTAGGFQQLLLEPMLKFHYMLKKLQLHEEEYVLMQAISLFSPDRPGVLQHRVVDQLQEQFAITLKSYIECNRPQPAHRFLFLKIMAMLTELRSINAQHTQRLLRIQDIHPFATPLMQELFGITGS
Nuclear receptor subfamily 1 group I member 2 (Rattus norvegicus), sequence (Q9R1A7 whole entry, looked up): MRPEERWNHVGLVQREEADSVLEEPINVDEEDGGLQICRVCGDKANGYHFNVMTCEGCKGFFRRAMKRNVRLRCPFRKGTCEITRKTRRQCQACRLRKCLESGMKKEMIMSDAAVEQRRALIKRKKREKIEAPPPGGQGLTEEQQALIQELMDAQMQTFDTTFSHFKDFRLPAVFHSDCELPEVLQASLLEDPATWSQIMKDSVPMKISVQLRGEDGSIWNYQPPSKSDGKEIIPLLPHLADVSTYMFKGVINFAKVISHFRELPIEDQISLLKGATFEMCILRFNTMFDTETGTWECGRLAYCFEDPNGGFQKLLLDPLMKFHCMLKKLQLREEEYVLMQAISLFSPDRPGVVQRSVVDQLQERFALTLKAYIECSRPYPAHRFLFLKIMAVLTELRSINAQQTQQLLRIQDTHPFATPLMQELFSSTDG
Voltage-gated inwardly rectifying potassium channel KCNH2 (Homo sapiens), sequence (Q12809 whole entry, looked up): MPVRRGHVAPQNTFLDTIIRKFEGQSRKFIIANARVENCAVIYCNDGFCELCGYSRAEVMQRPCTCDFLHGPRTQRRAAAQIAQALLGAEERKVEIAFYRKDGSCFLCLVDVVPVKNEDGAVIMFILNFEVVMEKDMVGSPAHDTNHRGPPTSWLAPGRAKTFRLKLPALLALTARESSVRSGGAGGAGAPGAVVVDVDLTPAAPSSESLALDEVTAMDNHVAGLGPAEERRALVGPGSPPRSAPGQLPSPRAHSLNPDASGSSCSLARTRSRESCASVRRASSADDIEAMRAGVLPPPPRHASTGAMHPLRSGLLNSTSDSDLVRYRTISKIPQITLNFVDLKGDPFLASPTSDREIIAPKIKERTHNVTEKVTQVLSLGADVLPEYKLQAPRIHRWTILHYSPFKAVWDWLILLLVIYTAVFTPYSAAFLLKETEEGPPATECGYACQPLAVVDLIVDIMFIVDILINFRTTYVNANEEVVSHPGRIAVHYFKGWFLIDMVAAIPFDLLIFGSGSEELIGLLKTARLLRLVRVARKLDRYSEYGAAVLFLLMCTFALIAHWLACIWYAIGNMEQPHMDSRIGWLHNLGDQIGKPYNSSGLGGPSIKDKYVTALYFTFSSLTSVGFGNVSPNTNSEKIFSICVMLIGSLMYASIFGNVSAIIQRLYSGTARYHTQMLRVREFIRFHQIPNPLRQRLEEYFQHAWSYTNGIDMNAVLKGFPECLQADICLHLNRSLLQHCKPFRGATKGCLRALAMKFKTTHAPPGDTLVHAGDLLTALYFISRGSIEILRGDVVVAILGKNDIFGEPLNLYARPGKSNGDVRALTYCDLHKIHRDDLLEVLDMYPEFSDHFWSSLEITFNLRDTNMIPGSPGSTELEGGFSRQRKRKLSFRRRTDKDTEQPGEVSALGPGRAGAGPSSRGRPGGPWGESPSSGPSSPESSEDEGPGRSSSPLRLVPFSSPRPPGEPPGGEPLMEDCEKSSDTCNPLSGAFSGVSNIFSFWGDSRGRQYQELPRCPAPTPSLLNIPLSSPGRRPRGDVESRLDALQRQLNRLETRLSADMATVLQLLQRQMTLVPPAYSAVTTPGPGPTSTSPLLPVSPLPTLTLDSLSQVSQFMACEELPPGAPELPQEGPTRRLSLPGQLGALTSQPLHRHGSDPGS
Cytochrome P450 2D6 (Homo sapiens), sequence (P10635 whole entry, looked up): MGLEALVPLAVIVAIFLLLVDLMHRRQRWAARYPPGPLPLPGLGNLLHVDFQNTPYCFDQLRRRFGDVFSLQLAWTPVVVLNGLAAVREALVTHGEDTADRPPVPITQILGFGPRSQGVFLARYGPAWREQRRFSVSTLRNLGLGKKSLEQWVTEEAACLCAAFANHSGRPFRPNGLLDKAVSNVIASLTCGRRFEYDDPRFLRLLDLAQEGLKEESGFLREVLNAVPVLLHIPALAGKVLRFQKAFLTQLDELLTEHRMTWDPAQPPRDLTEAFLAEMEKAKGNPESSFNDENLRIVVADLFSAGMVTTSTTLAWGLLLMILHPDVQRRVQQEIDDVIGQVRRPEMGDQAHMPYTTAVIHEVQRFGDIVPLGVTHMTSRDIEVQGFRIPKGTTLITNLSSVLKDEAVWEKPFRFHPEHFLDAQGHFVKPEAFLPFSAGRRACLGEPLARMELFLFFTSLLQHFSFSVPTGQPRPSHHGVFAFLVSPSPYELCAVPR
Cytochrome P450 2C19 (Homo sapiens), sequence (P33261 whole entry, looked up): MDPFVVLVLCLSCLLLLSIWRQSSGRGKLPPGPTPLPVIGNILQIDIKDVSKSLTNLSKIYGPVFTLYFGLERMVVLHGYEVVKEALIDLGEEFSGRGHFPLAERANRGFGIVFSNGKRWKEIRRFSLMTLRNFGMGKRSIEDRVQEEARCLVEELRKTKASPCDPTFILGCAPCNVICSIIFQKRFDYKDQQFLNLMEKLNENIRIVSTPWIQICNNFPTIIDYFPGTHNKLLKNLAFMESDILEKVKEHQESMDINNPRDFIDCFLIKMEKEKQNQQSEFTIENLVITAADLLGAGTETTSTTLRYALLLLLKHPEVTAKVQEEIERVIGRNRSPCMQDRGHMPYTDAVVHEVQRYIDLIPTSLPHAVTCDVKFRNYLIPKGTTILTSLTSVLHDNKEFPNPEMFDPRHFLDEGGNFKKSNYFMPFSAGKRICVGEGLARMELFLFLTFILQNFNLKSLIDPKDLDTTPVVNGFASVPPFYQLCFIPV

Take `Nc1ccc(F)cc1`: the call in [1] and in assay [5] was inactive. The Potency entry in [2], in [3], in [4], in assay [6], in assay [7] and in assay [8] was “inactive” in each case. For the same compound, the Potency entry in assay [9], in [10], in [11] and in assay [12] was “inactive” each time.

On to `O=C(Nc1ccc(C(=O)O)c(O)c1)c1ccccc1`, for which the call in assay [1] and in assay [5] was inactive. Also, the Potency result in [2], in assay [3], in [4], in [6], in assay [7] and in assay [14] was “inactive” each time. The Potency result in assay [11] and in assay [12] was “inactive” in each case. Also, the max activation in assay [13] was -2.23%. The Potency in assay [8] was 15.5 µM (active).

Consider `[Cl][Nd]([Cl])[Cl]`, for which the result in assay [1] and in assay [5] was inactive. Besides, the Potency entry in assay [2], in [3], in [4], in assay [6], in assay [7] and in [8] was “inactive” throughout. In addition, the Potency result in assay [9], in assay [11], in assay [12] and in [15] was “inactive” in each case.

As for `CCCCC[C@H](O)/C=C/[C@H]1[C@H](O)CC(=O)[C@@H]1C/C=C\CCCC(=O)O`, the call in assay [1] and in assay [5] was inactive. In addition, the Potency entry in assay [2], in [3], in [4], in [6], in assay [7] and in assay [14] was “inactive” each time. Also, the Potency result in assay [8], in assay [9], in assay [10], in assay [11], in assay [12] and in assay [15] was “inactive” throughout. Moreover, the max activation in [13] is -0.864%.

`O=C(O)/C=C/c1ccc(O)c(O)c1`: the outcome in [1] and in assay [5] was inactive. Besides, the Potency result in assay [2], in assay [3], in [4], in assay [6], in assay [7] and in [8] was “inactive” each time. Moreover, the Potency result in [10], in assay [11] and in [12] was “inactive” throughout.

`CC1CCC(C(C)CS)CC1S` (configuration not stated): the compound was called inactive in assay [1] and in [5]. Besides, the Potency result in [2], in [3], in assay [4], in assay [6], in [7] and in assay [8] was “inactive” throughout. For the same compound, the Potency result in [9] and in assay [11] was “inactive” each time. Further, in assay [15], the Potency is 31.7 µM (active).

Regarding `CC(C)(C(=O)c1cccnc1)c1cccnc1`, the outcome in [1] and in [5] was inactive. Further, the Potency result in [2], in assay [3], in [4], in [6], in assay [7] and in assay [14] was “inactive” throughout. Besides, the Potency entry in [9], in [10], in [11] and in [12] was “inactive” throughout. Besides, the max activation in assay [13] is -1.51%. Also, the Potency in assay [15] was 0.389 µM (active).

For the compound `CC(=O)OCC(C)C`, the compound was classed as inactive in [1] and in assay [5]. Besides, the Potency entry in assay [2], in [3], in assay [4], in [6], in [7] and in [8] was “inactive” in each case. The Potency entry in assay [9], in assay [10], in assay [11], in assay [12] and in assay [15] was “inactive” throughout.

On to `COc1ccc(-c2cc(C(F)F)nn2-c2ccc(S(N)(=O)=O)cc2)cc1F`, for which the result in assay [1] and in assay [5] was inactive. The Potency entry in assay [2], in assay [3], in assay [4], in [6], in [14] and in [11] was “inactive” in each case. In addition, the Potency in [7] was 15 µM (active); in assay [8], 8.71 µM (active); in assay [10] it was 8.71 µM (active). In addition, in assay [13], the max activation is -1.2%.
